The values that follow come from PubChem BioAssay.

The nature of assay [1]: HepG2 liver cancer cell viability effects, profiling panel, resazurin fluorescence, 24 h, PK04 Diversity Set (AID 1172). Further: test concentration not given here. The settings on record: higher = more signal. Background: Alamar Blue is a resazurin reagent that responds to reducing activity.
Assay [2] in a line: basal S. cerevisiae growth modulation, no modifier, primary screen, OD600, strain BY4716, 24 h, basal condition (AID 1173). Particulars: OD600, 24 h, higher = more signal, called active from +8 up or from −8 down.
A short description of assay [3]: MM1S myeloma cell viability, profiling panel, resazurin fluorescence, basal, 24 h, PK04 Diversity Set (AID 1174).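 Further: MM1S multiple myeloma cell line; test concentration not given here.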 The settings on record: higher = more signal, called active from +8 up or from −8 down.
In assay [4] the target is Dihydroorotate dehydrogenase (quinone), mitochondrial (Plasmodium falciparum (isolate 3D7)) (UniProt Q08210). Nature of the assay: PfDHODH enzyme inhibitors, primary screen, biochemical, C-terminal His tag, absorbance 600 nm (AID 1175).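 Further: recombinant parasite enzyme with a five histidine tag at its C terminus; test concentration not given here.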 Particulars: DCIP absorbance 600 nm, higher = more signal, called active from +8 up or from −8 down.
Assay [5] in a line: P. aeruginosa biofilm formation inhibitors, primary screen, strain PAO1, LB-PBS medium, absorbance 600 nm (AID 1176). Further: test concentration not given here. The settings on record: P. aeruginosa PAO1 growth/biofilm, A600, 12 h; higher = more signal.
Assay [6] can be described thus: S. cerevisiae RM11-1a growth modifiers, primary screen, strain RM11-1a, OD600, basal, 24 h (AID 1177).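 Further: cultures grown under basal conditions with no added stressor; test concentration not given here.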 The settings on record: OD600, 24 h, higher = more signal, called active from +8 up or from −8 down.
A short description of assay [7]: E. coli acrAB mutant growth effects, primary screen, E. coli filamentation inducers, strain DRC39, OD650, 24 h (AID 1178).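 Further: growth measured as culture turbidity by optical density at 650 nm; test concentration not given here.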 Particulars: higher = more signal, called active from +8 up or from −8 down.
Assay [8] is described as follows: E. coli acrAB mutant growth effects, primary screen, E. coli filamentation inducers, strain DRC39, OD650, 48 h (AID 1179).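 Further: screen aims at cell division blockers that make cells filament.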 The settings on record: E. coli DRC39 delta-acrAB growth, higher = more signal, called active from +8 up or from −8 down.
Assay [9] in a line: RPMI8226 myeloma cell viability, profiling panel, resazurin fluorescence, basal, 24 h, PK04 Diversity Set (AID 1180).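 Further: RPMI8826 multiple myeloma cell line at 5000 cells per well; test concentration not given here.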 Particulars: higher = more signal.
The target of assay [10] is E3 ubiquitin-protein ligase XIAP (Homo sapiens) (UniProt P98170). Nature of the assay: XIAP binders, primary screen, biophysical, small-molecule microarray, fluorescence 635 nm (AID 1181).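 Further: score merges 667 nm emission and signal to noise over triplicate slides.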 Particulars: small-molecule microarray binding, higher = more signal.

Molecules are shown by their SMILES. Activity calls are given as the source filed them. Unless noted, how the calls were made is not given here.

Chain of Dihydroorotate dehydrogenase (quinone), mitochondrial (Plasmodium falciparum (isolate 3D7)) (Q08210 whole entry, looked up): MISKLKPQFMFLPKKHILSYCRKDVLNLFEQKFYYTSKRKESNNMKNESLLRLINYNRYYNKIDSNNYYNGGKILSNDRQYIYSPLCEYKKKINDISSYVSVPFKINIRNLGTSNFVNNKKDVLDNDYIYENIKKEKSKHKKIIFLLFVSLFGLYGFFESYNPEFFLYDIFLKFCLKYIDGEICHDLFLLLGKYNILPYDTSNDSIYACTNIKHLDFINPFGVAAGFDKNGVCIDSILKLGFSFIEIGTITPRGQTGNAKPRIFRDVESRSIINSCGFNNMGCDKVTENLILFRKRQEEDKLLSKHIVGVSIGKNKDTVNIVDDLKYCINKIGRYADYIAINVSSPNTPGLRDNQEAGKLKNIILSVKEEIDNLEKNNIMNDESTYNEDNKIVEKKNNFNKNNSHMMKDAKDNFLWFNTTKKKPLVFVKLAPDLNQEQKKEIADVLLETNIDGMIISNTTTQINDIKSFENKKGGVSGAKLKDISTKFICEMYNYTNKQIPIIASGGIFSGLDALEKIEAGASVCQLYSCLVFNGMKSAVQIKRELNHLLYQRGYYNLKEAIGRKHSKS
Chain of E3 ubiquitin-protein ligase XIAP (Homo sapiens) (P98170 whole entry, looked up): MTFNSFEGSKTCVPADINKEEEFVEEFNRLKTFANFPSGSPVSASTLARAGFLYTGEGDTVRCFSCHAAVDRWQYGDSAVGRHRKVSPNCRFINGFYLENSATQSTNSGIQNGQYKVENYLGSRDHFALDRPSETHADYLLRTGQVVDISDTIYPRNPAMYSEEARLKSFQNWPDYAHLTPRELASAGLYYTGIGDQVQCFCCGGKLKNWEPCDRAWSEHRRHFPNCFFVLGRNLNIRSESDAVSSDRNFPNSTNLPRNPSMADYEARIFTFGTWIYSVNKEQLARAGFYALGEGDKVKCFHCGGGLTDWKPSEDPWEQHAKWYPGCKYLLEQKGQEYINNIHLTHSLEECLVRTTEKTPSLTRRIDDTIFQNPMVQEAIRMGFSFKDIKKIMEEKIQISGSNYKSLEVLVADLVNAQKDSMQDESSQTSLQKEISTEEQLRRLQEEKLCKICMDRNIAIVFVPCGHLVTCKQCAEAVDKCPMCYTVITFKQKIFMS

Consider `CN1C(=O)C2C=CC(C(O)c3ccc(I)cc3)N(N3CCCCC3)C2C1=O` (stereo not given), for which the z-score in assay [1] is -1.17; in assay [2], -3.86 (inactive); in assay [3] it was -2.13 (inactive); in assay [5], 0.338 (inactive); in assay [6], -0.0818 (inactive); in assay [7], -0.709 (inactive). Further, the z-score is -1.11 (inactive) in assay [8] and -1.26 in assay [9]. For the same compound, the values for the composite z-score in assay [4] and in assay [10] were 0.0552 (inactive) and 0.33, respectively.
With `O=C1C[C@]2(c3ccc([N+](=O)[O-])cc3)C(=O)N(CCN3CCOCC3)c3cc(CO)ccc3[C@H]2N1C1CCCCC1`, the z-score is -0.592 in assay [1]; -0.0979 (inactive) in assay [2]; -0.399 (inactive) in [3]; 0.0993 (inactive) in [5]; -0.974 (inactive) in [6]; 1.06 (inactive) in [7]. Moreover, the z-score in assay [8] was 1.66 (inactive); in assay [9] it was 0.186. The composite z-score in assay [4] is -7.11 (inactive); in assay [10], -0.16.
`COC(=O)c1c(CC[C@@H](CO)NC(=O)N2CCC[C@H]2Cn2cc(-c3ccccn3)nn2)oc(C(C)=O)c1C(=O)OC`: the z-score was 0.422 in [1]; -0.835 (inactive) in assay [2]; 0.608 (inactive) in assay [3]; -0.252 (inactive) in [5]; -1.19 (inactive) in [6]; 1.28 (inactive) in assay [7]. The values for the z-score in assay [8] and in assay [9] were 0.835 (inactive) and 0.426, respectively. In addition, the figures for the composite z-score in assay [4] and in [10] were -0.492 (inactive) and -0.0351, respectively.
Regarding `COCCCNC(=O)C1N=C(c2ccc(OCCCO)cc2)N(c2ccccc2)O1` (stereo not given), the z-score in assay [1] is 0.522; in [2] it was -0.5 (inactive); in assay [3], -0.441 (inactive); in [5], -1.45 (inactive); in assay [6] it was 0.254 (inactive); in assay [7] it was 0.516 (inactive). For the same compound, the z-score in assay [8] was 1.03 (inactive); in [9], 0.694. Also, the composite z-score in assay [4] was 0.0216 (inactive); in assay [10], 0.819.
Consider `NC(=O)[C@@H]1[C@H]2C(=O)O[C@H](c3ccccc3)[C@H](c3ccccc3)N2[C@H](c2ccc(O)cc2)[C@@]12C(=O)Nc1ccc(C#CC3(O)CCCCCC3)cc12`, for which the z-score in [1] is -0.0265; in assay [2], -1.32 (inactive); in assay [3] it was 0.475 (inactive); in assay [5] it was 0.654 (inactive); in assay [6], 0.591 (inactive); in assay [7], -0.84 (inactive). The values for the z-score in assay [8] and in assay [9] were -0.184 (inactive) and -0.49, respectively. Further, the values for the composite z-score in assay [4] and in assay [10] were -0.387 (inactive) and -0.113, respectively.
On to `O=C1OCCC=C[C@H]2OC34C=CCN(CCN5CCOCC5)C(=O)[C@H]3N(CCCCCCO)C(=O)[C@@H]4C12` (stereo not given in full), for which the z-score was 0.24 in [1]; 0.039 (inactive) in assay [2]; -0.0328 (inactive) in assay [3]; -0.373 (inactive) in [5]; 0.626 (inactive) in [6]; 1.14 (inactive) in [7]. Moreover, the values for the z-score in assay [8] and in assay [9] were 1.43 (inactive) and 0.22, respectively. For the same compound, the composite z-score in [4] was 0.369 (inactive); in assay [10] it was 0.464.
Regarding `C=CCNC(=O)[C@H]1[C@@H]2C(=O)O[C@@H](c3ccccc3)[C@@H](c3ccccc3)N2[C@@H](c2ccc(OCCO)cc2)[C@]12C(=O)N(C(=O)OCCOC)c1ccccc12`, the z-score in assay [1] is -0.732; in assay [2], 1.41 (inactive); in assay [3], -0.738 (inactive); in assay [5], 1.11 (inactive); in [6], 2.32 (inactive); in [7], -0.595 (inactive). Also, the results for the z-score in assay [8] and in assay [9] were -1.27 (inactive) and -0.0749, respectively. The composite z-score is 1.17 (inactive) in [4] and -0.0969 in [10].
In the case of `[N-]=[N+]=NCc1ccccc1[C@@H]1OC(c2ccc(OCCCO)cc2)=N[C@]1(CCS(=O)(=O)c1ccccc1)C(=O)NCCN1CCOCC1`, the z-score in [1] is -1.13; in assay [2] it was -0.276 (inactive); in assay [3] it was -0.346 (inactive); in assay [5] it was 0.286 (inactive); in assay [6], 0.935 (inactive); in [7], 0.239 (inactive). In addition, the z-score in [8] was 0.564 (inactive); in assay [9], -0.185. Moreover, the composite z-score was 0.328 (inactive) in [4] and 0.703 in assay [10].
Consider `CN1C(=O)C2C=CC(C(O)c3cccs3)N(Nc3ccccc3)C2C1=O` (stereo not given), for which the z-score in assay [1] was -0.698; in assay [2], 0.702 (inactive); in [3] it was -0.861 (inactive); in assay [5], 0.847 (inactive); in assay [6], -0.0337 (inactive); in assay [7] it was -0.947 (inactive). The figures for the z-score in assay [8] and in [9] were -0.724 (inactive) and -1.15, respectively. Moreover, the composite z-score in assay [4] was -0.607 (inactive); in assay [10], 0.311.
Consider `COc1ccc(C(O)C2C=CC3C(=O)NC(=O)C3N2Nc2ccccn2)c2ccccc12` (stereo not given), for which the z-score in assay [1] was -1.07; in [2] it was -0.33 (inactive); in assay [3], -0.782 (inactive); in [5] it was 1.26 (inactive); in [6], 0.75 (inactive); in assay [7], -0.272 (inactive). Moreover, the values for the z-score in [8] and in [9] were -0.571 (inactive) and -1.24, respectively. Moreover, the composite z-score in [4] is 0.977 (inactive); in assay [10] it was 0.246.
Take `[N-]=[N+]=NCc1ccccc1C[C@@]1(C(=O)NCC(O)CO)N=C(c2ccc(OCCCO)cc2)O[C@@H]1c1ccccc1N=[N+]=[N-]` (stereo not given in full): the z-score was -2.35 in assay [1]; -0.927 (inactive) in [2]; -2.87 (inactive) in assay [3]; 1.35 (inactive) in assay [5]; 0.977 (inactive) in assay [6]; 0.707 (inactive) in assay [7]. Also, the z-score in assay [8] is -0.506 (inactive); in assay [9], -2.85. In addition, the composite z-score is 2.22 (inactive) in assay [4] and 0.1 in assay [10].
